Measured values as given in PubChem BioAssay (NCATS).
Records with an inconclusive call do not appear. A call without a number means that no potency is given here. The source made the active and inactive calls. Calls come from the whole dose curve; as a rule, active = well fitted cell-killing curve with a large enough effect; inconclusive = small, poorly fitted or top-dose-only effect; inactive = flat fitted curve, though single readings scatter.

Experiment: qHTS of pediatric cancer cell lines to identify multiple opportunities for drug repurposing: Primary screen for Rh18 cells (AID 1347102); note: nearly all actives have a fitted effect of over 65% in size
Settings: Rh18 rhabdomyosarcoma viability, CellTiter-Glo luminescence, 48 h; series mostly up to 46 µM
Source text: Drug repurposing or repositioning has been offered as a strategy for drug development in oncology programs. This approach has special potential for childhood cancers and other rare or orphan diseases, where the expected return on new drug development has been a disincentive to pharmaceuticals.
In this project we exploit the poly-pharmacology of drugs to discover new indications via phenotypic screening of a panel of 19 well-characterized cell lines derived from solid tumors seen in children and adolescents. The goal is to identify approved drugs with previously unrecognized anticancer properties that has the potential to reveal new mechanisms and biological processes involved in carcinogenesis or drug resistance. We employed a titration-based paradigm (quantitative high-throughput screening or qHTS), where all compounds were tested at multiple concentrations for their effect on cell viability. Concentration-response curves (CRCs) were derived directly from the primary screen, and both potency and efficacy values were used to identify compounds with robust bioactivity profiles. We screened the NIH Chemical Genomics Center (NCGC) Pharmaceutical Collection (NPC) and Mechanism Interrogation Plate (MIPE) small molecule collections of approved and investigational compounds against these cell lines; and measured metabolically active cells after 48 hours of compound treatment as a proxy for cell viability.
Assay Submitter: Nathalia J. Martinez, National Center for Advancing Translational Sciences, National Institutes of Health, Rockville, MD, USA; email: natalia.martinez@nih.gov
[1] Shen, M et al. Quantitative high-throughput phenotypic screening of pediatric cancer cell lines identifies multiple opportunities for drug repurposing. Oncotarget 2017 Dec 19;9(4):4758-4772. PMID 29435139.
The cells were obtained from University of North Carolina (UNC), Pediatric Preclinical Testing Program (PPT), and Coriell Institute (CI).
qHTS cell viability assay:
Cells were assayed in growth media at a density of 500-1,000 cells/well. Five microliters of cells were dispensed into 1,536-well, white, solid-bottom, TC-treated plates (Greiner Bio One) using a multidrop dispenser and incubated at 37 degrees C, 5% CO2, under a humidified atmosphere for 5 hours. Twenty-three nanoliters of compounds and controls (neutral control DMSO or positive control bortezomib at final concentration of 2.3 µM) were subsequently transferred by Kalypsys pintool. For primary screens, the MIPE collection was tested at 11-point dilutions (final concentrations range from 0.78 nM to 46 µM) and the NPC collection at 8-point dilutions (final concentrations range from 0.59 nM to 46 µM). Compounds tested in follow-up screens were assayed at 11-point dilutions. Cells were incubated for 48 hours, followed by addition of 3 µL of CellTiter-Glo (Promega). After a 15 min incubation at room temperature, samples were analyzed for luminescence intensity using a ViewLux High-throughput CCD imager equipped with clear filters.
Potency is the fitted concentration of half-maximal effect.

**Q.** For `COc1cccc([C@@H](C)NCCCc2ccccc2Cl)c1`, which Potency is on record?
**A.** The Potency was “inactive”.

**Q.** Which Potency does the source give for `O=C(NOCC(O)CO)c1cc(Br)c(F)c(F)c1Nc1ccc(I)cc1F` (stereo not given) here?
**A.** The Potency was “inactive”.

**Q.** Which Potency does the source give for `O=C1C(Cl)=C(NCCN2CCOCC2)C(=O)c2ncccc21` here?
**A.** The Potency was 2.35 µM (active).

**Q.** For `CC1(C)Cc2c(sc(NC(=S)NC(=O)c3ccccc3)c2C(=O)O)CO1`, which Potency is on record?
**A.** Its Potency is “inactive”.

**Q.** Which Potency does the source give for `O=C(O)C=Cc1ccc(O)c(O)c1` here?
**A.** The Potency was “inactive”.

**Q.** For `NC(=O)c1cccc(-c2cc(Nc3ccc(OC(F)(F)F)cc3)ncn2)c1`, which Potency is on record?
**A.** Its Potency is “inactive”.

**Q.** Which Potency does the source give for `O=C1C[C@@H](c2ccc(O)cc2)Oc2cc(O)cc(O)c21` here?
**A.** The Potency was “inactive”.

**Q.** With `CN1[C@@H]2CCC[C@@H]1CC(NC(=O)c1nn(C)c3ccccc13)C2` (stereo not given in full) as the compound, how does the Potency read?
**A.** Its Potency is “inactive”.

**Q.** Which Potency does the source give for `N#C[C@H]1C[C@H]2C[C@@H]2N1C(=O)[C@@H](N)C12CC3CC(CC(O)(C3)C1)C2` here?
**A.** Its Potency is “inactive”.

**Q.** For `O=c1c(-c2ccc(O)cc2)coc2cc(O[C@@H]3O[C@H](CO)[C@H](O)[C@H](O)[C@H]3O)ccc12`, which Potency is on record?
**A.** The Potency was “inactive”.

**Q.** Which Potency does the source give for `CC(C(=O)O)c1ccc(-c2ccccc2)c(F)c1` (stereo not given) here?
**A.** The Potency was “inactive”.

**Q.** For `COc1ccc2c3c1OC1C[C@@H](O)C=C[C@@]31CCN(C)C2` (stereo not given in full), which Potency is on record?
**A.** The Potency was “inactive”.

**Q.** With `Nc1ncnc2c1ncn2[C@@H]1O[C@@H](CO)[C@H](O)[C@H]1O` as the compound, how does the Potency read?
**A.** Its Potency is “inactive”.

**Q.** With `CCCCCCCCCCCC1=C(O)C(=O)C=C(O)C1=O` as the compound, how does the Potency read?
**A.** The Potency was “inactive”.

**Q.** For `COc1ccc(C2CC(c3ccccc3)=NN2c2ccc(S(N)(=O)=O)cc2)cc1` (stereo not given), which Potency is on record?
**A.** The Potency was “inactive”.

**Q.** For `C=CCc1ccc(O)c(-c2ccc(O)c(CC=C)c2)c1`, which Potency is on record?
**A.** Its Potency is “inactive”.

**Q.** Which Potency does the source give for `COc1ccc(-c2coc3cc(O)cc(O)c3c2=O)cc1` here?
**A.** Its Potency is “inactive”.

**Q.** Which Potency does the source give for `O=C(O)C(O)Cc1ccc(O)c(O)c1` (stereo not given) here?
**A.** The Potency was “inactive”.

**Q.** With `CCN1CCC[C@H]1CNC(=O)c1cc(S(N)(=O)=O)ccc1OC` as the compound, how does the Potency read?
**A.** Its Potency is “inactive”.

**Q.** Which Potency does the source give for `CC(C)(C)c1ccc(C(O)CCCN2CCC(C(O)(c3ccccc3)c3ccccc3)CC2)cc1` (stereo not given) here?
**A.** The Potency was “inactive”.

**Q.** Which Potency does the source give for `CCOC1OC(=O)C[C@H]1NC(=O)[C@@H]1CCCN1C(=O)[C@@H](NC(=O)c1ccc(N)c(Cl)c1)C(C)(C)C` (stereo not given in full) here?
**A.** Its Potency is “inactive”.

**Q.** For `Cc1ccc(/C=N/NC(=O)c2ccccc2Oc2ccccc2)o1`, which Potency is on record?
**A.** The Potency was “inactive”.

**Q.** Which Potency does the source give for `CC(C)C(=O)Oc1ccc(CO)cc1[C@H](CCN(C(C)C)C(C)C)c1ccccc1` here?
**A.** The Potency was “inactive”.

**Q.** For `CCCCCN(C)CCC(O)(P(=O)(O)O)P(=O)(O)O`, which Potency is on record?
**A.** Its Potency is “inactive”.

**Q.** With `C=C1C(=O)OC2C=C(C)CCC=C(C)CCC12` (stereo not given) as the compound, how does the Potency read?
**A.** Its Potency is “inactive”.

**Q.** For `COc1ccc(C2Sc3ccccc3N(CCN(C)C)C(=O)C2OC(C)=O)cc1` (stereo not given), which Potency is on record?
**A.** The Potency was “inactive”.

**Q.** For `Clc1ccc(C(c2ccc(Cl)cc2)n2cc[n+](CC(OCc3ccc(Cl)cc3Cl)c3ccc(Cl)cc3Cl)c2)cc1` (stereo not given), which Potency is on record?
**A.** The Potency was 23.5 µM (active).

**Q.** For `COc1ccc2cc(-c3nc(-c4ccc(S(C)=O)cc4)[nH]c3-c3ccncc3)ccc2c1` (stereo not given), which Potency is on record?
**A.** The Potency was “inactive”.

**Q.** For `CC(=Cc1ccccc1)C=C1SC(=S)N(CC(=O)O)C1=O`, which Potency is on record?
**A.** The Potency was “inactive”.

**Q.** With `COc1cc(O)c2c(c1)C(=O)c1cc(C)cc(O)c1C2=O` as the compound, how does the Potency read?
**A.** The Potency was “inactive”.

**Q.** With `COC(=O)N[C@H](C(=O)N1CCC[C@@H]1c1ncc(-c2ccc(-c3ccc(-c4cnc([C@@H]5CCCN5C(=O)[C@@H](NC(=O)OC)C(C)C)[nH]4)cc3)cc2)[nH]1)C(C)C` as the compound, how does the Potency read?
**A.** Its Potency is 23.5 µM (active).

**Q.** Which Potency does the source give for `CCN(CC)CCOC(=O)c1ccc(N)cc1` here?
**A.** The Potency was “inactive”.

**Q.** Which Potency does the source give for `C=C1C(=O)OC(CCCCCCCC)C1C(=O)O` (stereo not given) here?
**A.** The Potency was “inactive”.

**Q.** Which Potency does the source give for `CCC(CC)[C@H](NC(C)=O)[C@@H]1[C@H](O)[C@@H](C(=O)O)C[C@@H]1N=C(N)N` here?
**A.** Its Potency is “inactive”.

**Q.** Which Potency does the source give for `N#CC1(c2ccc(NC(=O)c3cccnc3NCc3ccncc3)cc2)CCCC1` here?
**A.** Its Potency is “inactive”.

**Q.** For `COc1ccc(-n2c(C)c([N+](=O)[O-])c3ccc(O)cc32)cc1`, which Potency is on record?
**A.** The Potency was “inactive”.

**Q.** With `CC(=O)Nc1ccc([C@H](C)C(=O)Nc2ncc(C(C)C)s2)cc1` as the compound, how does the Potency read?
**A.** Its Potency is 7.43 µM (active).

**Q.** Which Potency does the source give for `Cc1[nH]c(C=C2C(=O)Nc3ccc(S(=O)(=O)Cc4c(Cl)cccc4Cl)cc32)c(C)c1C(=O)N1CCC[C@H]1CN1CCCC1` here?
**A.** Its Potency is 14.8 µM (active).

**Q.** Which Potency does the source give for `C[C@H](NC(=O)C(=O)Nc1ccccc1C(C)(C)C)C(=O)N[C@@H](CC(=O)O)C(=O)COc1c(F)c(F)cc(F)c1F` here?
**A.** Its Potency is “inactive”.

**Q.** For `CCOC(CN1C(=O)[C@](CC(=O)Nc2ccc(C)cc2)(NC(=O)Nc2ccc(C)cc2)c2ccccc21)OCC`, which Potency is on record?
**A.** The Potency was “inactive”.
